CRFR2-BP antag = CRF-BP/CRF-R2 complex antagonism; HEK293 CRF-R2/CRF-BP, CRF-induced calcium fluorescence; inhibition, % at 11.8 µM; hit rate 0.59% among 350,000; AID 588475;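 active = inhibition of the ligand-induced calcium signal above about 50% at the single tested concentration, limit read from the data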
Myeloid diff 2 = myeloid differentiation induction; ER-HoxA9 myeloid progenitors, lysozyme-GFP differentiation, flow cytometry; calls only at 10 µM; hit rate 1% among 360,000; AID 624256;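 active = normalized GFP-positive differentiation at or above the plate's own cutoff, the solvent-only control mean plus 3 SD; inconclusive = no clear call, values can overlap the other calls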;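 note: cells exposed to compound for four days before flow analysis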
IDE cell activ = boosts human insulin-degrading enzyme activity in HEK cells | hit rate 0.073% among 340,000 | FAbeta-B cleavage, fluorescence polarization; 0% vehicle, 100% cell-free pure enzyme wells | activation, % at 5.96 µM;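 active = activation above the mean of all tested compounds plus 3 SD, set per screening campaign, cut at about 17% in these data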
Target sequence (P14735 whole entry, looked up): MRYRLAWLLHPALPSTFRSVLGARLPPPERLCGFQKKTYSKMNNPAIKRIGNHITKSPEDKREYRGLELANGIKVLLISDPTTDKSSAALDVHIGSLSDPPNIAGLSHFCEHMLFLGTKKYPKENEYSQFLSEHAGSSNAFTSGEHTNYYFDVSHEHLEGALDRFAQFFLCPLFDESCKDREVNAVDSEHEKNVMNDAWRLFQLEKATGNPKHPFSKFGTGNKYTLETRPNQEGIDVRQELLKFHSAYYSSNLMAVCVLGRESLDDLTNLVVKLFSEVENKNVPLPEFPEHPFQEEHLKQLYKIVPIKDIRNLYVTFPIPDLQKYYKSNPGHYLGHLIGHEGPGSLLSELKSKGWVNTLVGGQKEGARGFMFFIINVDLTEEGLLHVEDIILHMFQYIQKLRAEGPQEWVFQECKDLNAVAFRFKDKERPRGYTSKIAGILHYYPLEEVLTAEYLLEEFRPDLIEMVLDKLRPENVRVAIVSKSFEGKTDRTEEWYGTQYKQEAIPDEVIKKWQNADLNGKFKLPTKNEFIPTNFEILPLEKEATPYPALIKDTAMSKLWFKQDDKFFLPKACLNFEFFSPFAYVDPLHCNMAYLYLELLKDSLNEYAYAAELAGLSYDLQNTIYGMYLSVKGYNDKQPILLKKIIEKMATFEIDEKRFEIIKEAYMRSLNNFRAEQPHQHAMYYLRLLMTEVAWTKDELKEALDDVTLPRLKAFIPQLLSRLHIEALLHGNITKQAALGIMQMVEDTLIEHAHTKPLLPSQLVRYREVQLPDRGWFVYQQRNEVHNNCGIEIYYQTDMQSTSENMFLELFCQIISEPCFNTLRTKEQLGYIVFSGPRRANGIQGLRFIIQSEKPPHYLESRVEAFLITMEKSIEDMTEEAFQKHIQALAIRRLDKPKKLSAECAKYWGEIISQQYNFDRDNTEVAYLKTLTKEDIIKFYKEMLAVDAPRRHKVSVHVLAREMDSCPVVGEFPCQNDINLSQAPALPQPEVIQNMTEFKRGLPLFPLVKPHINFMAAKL
CRFBP-R2 agonist = agonists of human CRF-binding protein/CRF-R2 receptor complex; hit rate 0.46% among 350,000; HEK293 CRF-R2/CRF-BP, calcium dye fluorescence (FLIPR); percent of saturating CRF peptide response; activation, % at 13.2 µM;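 active = activation of at least 50%, plus an integration ratio under a set limit after plate pattern correction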
IDE inh = inhibits human insulin-degrading enzyme in HEK cells. P14735. FAbetaB cleavage, fluorescence polarization. inhibition, % at 5.59 µM. hit rate 0.41% among 320,000. AID 434962;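 active = percent inhibition above the average of all tested compounds plus 3 SD, set per screening campaign, cut at about 16% in these data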;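 note: IDE supplied by intact live HEK cells; FP after avidin binding of uncleaved biotin substrate so inhibition keeps polarization high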
TPT1 inhibitor = C. albicans TPT1 enzyme inhibition. recombinant caTPT1, FP RNA substrate dephosphorylation. hit rate 0.81% among 300,000. inhibition, % at 5 µM;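 active = inhibition above the mean of all tested compounds plus 3 SD, set per screening campaign, cut at about 24% in these data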
IDE inh confirm = confirmation of human insulin-degrading enzyme inhibitors in cells; shares compounds with IDE inh; HEK cells, FAbetaB cleavage, fluorescence polarization; inhibition, % at 5.59 µM; hit rate 51% among 1,200; AID 435028;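 active = mean inhibition across triplicate wells above the cutoff set by the earlier primary insulin-degrading enzyme screen, cut at about 16% in these data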
HEK293 tox = kills HEK cells in IDE inhibitor counter-screen; hit rate 28% among 1,200; AID 449730; inhibition, % at 5.59 µM; shares compounds with IDE inh; HEK293 cytotoxicity, ATP luminescence; in the data active = inhibition above about 22%
IDE FP artifact = fluorescence interference counter-screen for IDE inhibitors | shares compounds with IDE inh | FP counterscreen for fluorescent artifacts, IDE probe project | IC50, µM | 30 tested, under 10 active | AID 588718; call rule not given here
Hits are given with their value; – = inactive; ? = inconclusive; · = no result given. A selection: hits, their analogues and other compounds. The true share with any hit is near 2.6%.

SMILES	CRFR2-BP antag	Myeloid diff 2	IDE cell activ	CRFBP-R2 agonist	IDE inh	TPT1 inhibitor	IDE inh confirm	HEK293 tox	others
Cc1ccc(NC(=O)C(C)Sc2nnc(-c3cccnc3)n2-c2ccccc2)cc1 (stereo not given)	–	–	–	–	23.5	–	–	–
O=C(Cc1cccc(NC(=O)C2CCN(C(=O)C3CCC3)CC2)c1)Nc1cccc(C(=O)N2CCOCC2)c1	–	–	–	–	·	·	·	·
N#C/C(=C\c1ccccc1C(=O)O)c1nc2ccccc2[nH]1	–	–	–	–	–	–	·	·
Cc1cccc(N2C(=S)N=C(Nc3c(C)cccc3C)C23CCOC(C)(C)C3)c1 (stereo not given)	–	·	–	–	–	–	·	·
O=C(Nc1ccc2oc(-c3cccnc3)nc2c1)c1ccc2c(c1)OCCO2	–	–	–	–	17.7	–	18.1	–	IDE FP artifact=–
CCOC(=O)C1=CCC(c2cc3ccccc3[nH]2)NC1 (stereo not given)	·	–	·	·	·	·	·	·
C=CCOC(=O)C1=C(C)NC(=O)NC1/C=C/c1ccccc1OC (stereo not given)	–	–	–	–	21	–	–	–
O=C(/C=C/c1ccc(OCc2cccc(Cl)c2)cc1)N1CCOCC1	–	–	–	–	18.0	–	–	–
CC1(C(=O)Nc2ccccc2Br)CCN1C(=O)Cc1ccccc1Cl (stereo not given)	·	–	·	·	·	·	·	·
C[C@H]1NC(=O)[C@]2(C)[C@@H](c3ccccc3)[C@H]3COc4ccccc4[C@H]3N2C1=O	–	–	–	–	·	·	·	·
CC(=O)NCCCc1nc2ccccc2n1Cc1ccccc1F	–	–	–	–	–	–	·	·
CS(=O)(=O)Nc1nc2n(n1)C(c1ccccc1)C=C(c1ccc(Br)cc1)N2 (stereo not given)	–	–	–	139	63	–	79	–
CC(=O)Sc1nc(-c2ccccc2)[nH]c1S(=O)(=O)c1ccc(C)cc1	–	·	·	–	17.1	–	–	–
Cc1cc(C(F)(F)F)nc2c(Cl)c(C(C)(C)C)nn12	–	–	·	–	–	–	·	·
C=CCN1c2ccccc2[C@]23C[C@@H](C(=O)OC)N(C(=O)c4cccs4)C2=NC(C(=O)OC)=C(C(=O)OC)[C@H]13	–	–	–	–	–	–	·	·
Cc1ccc(Cl)cc1N1CCN(C(=O)c2ccc3nc[nH]c3c2)CC1	–	–	–	–	19.0	–	–	–
Cc1cc(S(=O)(=O)NC[C@H]2O[C@@H](n3cnc4c(N)ncnc43)[C@H](O)[C@@H]2O)c(C)s1	–	–	–	–	–	·	·	·
O=C(C[n+]1cc(Br)cc2ccccc21)c1ccc(Cl)cc1	–	–	–	–	–	–	·	·
O=C(Nc1ccc2oc(-c3ccccc3)nc2c1)c1ccc2c(c1)OCCO2	–	–	–	–	18.9	–	–	23.4
CC(=O)Nc1ccc(-c2ccnc3c2CC(C)(C(=O)NCCC(F)(F)F)O3)cc1 (stereo not given)	·	–	·	·	·	·	·	·
CNc1ccccc1C(C)(C)c1cc(-c2cccc([N+](=O)[O-])c2)no1	–	–	–	–	–	–	·	·
N#CCCN(C(=O)CN1CCN(S(=O)(=O)c2ccc3c(c2)OCCO3)CC1)c1ccc(F)cc1	–	–	–	–	–	·	·	·
COc1ccccc1C(=O)NCC(=O)OCC(=O)c1ccc2c(c1)-c1ccccc1C2	–	–	–	–	21.7	–	–	–
c1ccc(C[n+]2csc3ccccc32)cc1	–	–	–	–	26	–	–	–
Cc1ccc2nc(NC(=O)CSc3nc4c(c(=O)n3C)SC(C)C4)sc2c1 (stereo not given)	–	–	–	–	24.6	–	–	–
SMILES	CRFR2-BP antag	Myeloid diff 2	IDE cell activ	CRFBP-R2 agonist	IDE inh	TPT1 inhibitor	IDE inh confirm	HEK293 tox	others
COc1cccc(C(O)c2ncc(-c3cccc(C(F)(F)F)c3)[nH]2)c1 (stereo not given)	·	–	·	·	·	·	·	·
COc1ccc(N2CCN(c3nc4c(c(=O)n(C)c(=O)n4C)n3Cc3ccccc3)CC2)cc1	–	–	–	–	20	–	–	–
CCc1nc2ccc(C(=O)NCCOc3ccc(OC)cc3)cn2c1N(CCC(C)C)CCN(C)C	·	–	·	·	·	·	·	·
Cc1cccc(C(=O)Nc2ccnc(-c3ccncc3)n2)c1	–	–	–	–	51.1	–	26.9	–
Cc1nc2ncnn2c(N2CCCC(C(=O)Nc3ccc4c(c3)CCC4)C2)c1C (stereo not given)	–	–	–	–	16.9	–	–	43.6
O=C(N/N=C/c1ccc(O)cc1O)c1ccc(CN2C(=O)c3cccc4cccc2c34)cc1	–	?	–	–	25.7	–	–	98.5
COc1ccc(-n2c(Cc3cccn3C)nnc2SCC(=O)Nc2ccc3c(c2)OCO3)cc1	–	–	–	–	–	–	·	·
O=C1/C(=C/c2ccc(Cl)cc2)NC(=S)N1Cc1cccnc1	–	–	·	–	–	–	·	·
O=C(Cn1cc2c(n1)CCCC2)NC1CCCCCC1	–	–	–	–	–	–	·	·
Cc1cccc(C(=O)Nc2ccnc(-c3cccnc3)n2)c1	–	–	–	–	43.6	–	31.2	–
O=C(c1ccoc1)N1CCN(c2cc(-c3cccnc3)nc3cc(-c4cccc(Cl)c4)nn23)CC1	–	–	·	–	·	·	·	·
O=C(Cc1cccs1)N=Nc1c(O)[nH]c2ccc(Br)cc12	–	–	–	–	–	–	·	·
O=C(Nc1ccc2c(c1)CCC2)C1CCCN(c2ncccn2)C1 (stereo not given)	–	–	–	–	–	–	·	·
O=C(O)C(c1ccccc1)N1C(=O)/C(=C\c2ccc(O)c(O)c2)SC1=S (stereo not given)	–	–	–	–	67	–	84	–
O=C(/C=C/c1ccc(F)cc1)N1CCCN(C(=O)/C=C/c2ccc(F)cc2)CC1	–	–	–	–	24.4	–	–	–
Cc1c(-c2cccc(Cl)c2)nc2ccccc2c1C(=O)OCC(=O)Nc1ccc2c(c1)OCO2	–	–	–	–	16.6	–	–	22.7
Cc1ccc[n+](CC(=O)c2ccc(-c3ccccc3)cc2)c1	–	–	–	–	21.6	–	–	–
O=C(c1ccc2ncsc2c1)N1CCN(c2nc3ccccc3s2)CC1	–	–	–	–	24.5	–	–	41.9
COc1ccc(N=C(C)C2=C(O)c3ccccc3C2=O)cc1	–	–	–	–	18	–	–	–
CCOC(=O)/C=C1/SCC(=O)N1Cc1ccc(Br)cc1	–	–	–	–	·	·	·	·
Cc1cccc(C(=O)NCC(=O)OC(C)C(=O)Nc2ccc(Cl)cn2)c1 (stereo not given)	–	–	–	–	16.3	–	–	–
COc1cccc(CNC(=O)C2CCCN(C(=O)c3ccc(Cl)cc3)C2)c1 (stereo not given)	–	–	–	–	–	·	·	·
Fc1cccc(C[n+]2csc3ccccc32)c1	–	–	–	–	22	–	–	–
CCc1sc(C(=O)Nc2cccc(-n3cnnn3)c2)cc1C	–	–	–	–	31.7	·	18.6	–

Screening results from PubChem BioAssay.
